From PubChem BioAssay
Shown are actives, neighbours in structure and some others; about 2.3% of the full set was active somewhere.
IDE inh: human IDE inhibitors in live cells, primary screen, fluorescence polarization, HEK cells, FAbetaB substrate; Insulin-degrading enzyme (Homo sapiens), P14735; FAbetaB cleavage; inhibition, % at 5.59 µM; 320,000 tested, 0.41% active; AID 434962, 2010;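 active = percent inhibition above the average of all tested compounds plus 3 SD, set per screening campaign, cut at about 16% in these data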;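 note: IDE supplied by intact live HEK cells; FP after avidin binding of uncleaved biotin substrate so inhibition keeps polarization high; 0% = DMSO wells and 100% = 60 µM reference IDE inhibitor Ii1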
Rin1-Abl PPI inh: inhibitors of Rin1-Abl protein binding, primary screen, biochemical, TR-FRET; Tyrosine-protein kinase ABL1 (Homo sapiens) + Ras and Rab interactor 1 (Homo sapiens), …; inhibition, % at 7.35 µM; 360,000 tested, 0.4% active; in the data active = inhibition above about 5%, passing the limit was not always enough
TPT1 inhibitor: Candida albicans TPT1 enzyme inhibitors, primary screen, biochemical, fluorescence polarization; inhibition, % at 5 µM; AID 1962, 2009; recombinant caTPT1, FP RNA substrate dephosphorylation; tRNA 2'-phosphotransferase TPT1 (Candida albicans SC5314); 300,000 tested, 0.81% active;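 active = inhibition above the mean of all tested compounds plus 3 SD, set per screening campaign, cut at about 24% in these data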;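 note: plate controls were DMSO alone for no effect and ferristatin control at 100 nM for full effect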
Calb FLC: C. albicans growth inhibition with fluconazole, primary screen, CaCi-2 strain, Alamar Blue fluorescence | growth inhibition, % (concentration not given with the values) | C. albicans CaCi-2 (fluconazole-resistant clinical isolate) + fluconazole, 48 h | 300,000 tested, 0.57% active;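 active = growth inhibition above about 58% in most replicates, limit read from the data, passing the limit was not always enough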;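 note: all wells also contain fluconazole at 8 µg/ml as a sub-toxic cotreatment; 0% = median of DMSO wells and 100% = median of geldanamycin control wells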
Rpn11 block: Rpn11 (PSMD14) deubiquitinase inhibitors, primary screen, biochemical, fluorescence polarization, uHTS; human 26S proteasome, Ub4-pepOG fluorescence polarization; 20S core pre-blocked with epoxomicin; inhibition, % at 20 µM; 360,000 tested, 0.59% active;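 active = inhibition at 20 µM, scaled to each plate's controls, above about 33%, limit read from the data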
Target sequence (O00487 whole entry, looked up): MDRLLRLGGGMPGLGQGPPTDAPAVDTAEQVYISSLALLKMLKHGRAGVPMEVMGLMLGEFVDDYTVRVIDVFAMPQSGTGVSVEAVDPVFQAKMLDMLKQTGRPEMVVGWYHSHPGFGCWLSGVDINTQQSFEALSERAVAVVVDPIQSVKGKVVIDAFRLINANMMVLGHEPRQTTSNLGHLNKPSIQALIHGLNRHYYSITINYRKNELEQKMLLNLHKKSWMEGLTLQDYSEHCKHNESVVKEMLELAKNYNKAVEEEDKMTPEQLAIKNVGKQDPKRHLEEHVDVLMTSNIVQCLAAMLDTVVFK
IDE act: human IDE activators in live cells, primary screen, fluorescence polarization, HEK cells, FAbeta-B substrate; Insulin-degrading enzyme (Homo sapiens), P14735; FAbeta-B cleavage; 0% vehicle, 100% cell-free pure enzyme wells; activation, % at 5.96 µM; 340,000 tested, 0.073% active;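 active = activation above the mean of all tested compounds plus 3 SD, set per screening campaign, cut at about 17% in these data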
caTPT1 confirm: Candida albicans TPT1 inhibitors, confirmation, biochemical, fluorescence polarization, triplicate. shares compounds with TPT1 inhibitor. recombinant caTPT1, RNase T1 coupled. inhibition, % at 5 µM. 2,400 tested, 74% active;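 active = inhibition above the primary screen limit, the mean inhibition of all tested compounds plus 3 SD, cut at about 25% in these data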
RNase T1 inh: RNase T1 inhibitors, counter-screen for TPT1 inhibitor project, biochemical, fluorescence polarization; RNase T1 cleavage, 1536-well; 2,400 tested, 83% active; shares compounds with TPT1 inhibitor; inhibition, % at 5 µM;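 active = inhibition above the solvent-only control well mean plus 3 SD, limit set per screening run, cut at about 23% in these data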;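 note: plate controls were DMSO wells with enzyme for no effect and wells without RNase T1 for full effect; inhibitors block cleavage so intact labeled substrate keeps polarization high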
Target sequence (P00651 whole entry, looked up): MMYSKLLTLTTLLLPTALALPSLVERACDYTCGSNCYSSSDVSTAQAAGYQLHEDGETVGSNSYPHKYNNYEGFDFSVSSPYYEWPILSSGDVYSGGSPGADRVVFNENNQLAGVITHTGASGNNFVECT
* hit, by the source's call; . = no result shown.

SMILES	IDE inh	Rin1-Abl PPI inh	TPT1 inhibitor	Calb FLC	Rpn11 block	IDE act	caTPT1 confirm	RNase T1 inh
CC1CCc2c(sc(Nc3nc4c(F)cccc4s3)c2C(N)=O)C1 (configuration not stated)	13	-3	48*	0	.	-4	57*	69*
CCOc1ccc(-n2ccnc2SCC(=O)Nc2cc(C)on2)cc1	6	0	119*	-24	0	3	7	10
CCCn1nnnc1NCc1cccc(Cl)c1	-1	-1	-3	-2	-1	3	.	.
COc1cccc(C2CC3(CC(C)(C)NC(=S)N3)Oc3cc(O)ccc32)c1 (configuration not stated)	14	-2	-3	11	-9	-1	.	.
O=C(NNS(=O)(=O)c1ccccc1)c1ccc(S(=O)(=O)N2CCCCC2)cc1	3	0	40*	1	-6	4	1	2
N=C1S/C(=C\c2ccc(-c3cccc(Cl)c3)o2)C(=O)N1c1nccs1	3	1	29*	-8	6	-6	32*	35*
CC(=O)c1ccc(CCCCc2ccc(C(C)=O)cc2)cc1	.	1	.	.	-2	1	.	.
Cc1ccc(C)c(SCC(=O)OC/C(O)=C(\C#N)c2nc3ccccc3[nH]2)c1	.	2	.	-6	22	4	.	.
CCOc1cc(/C=C2\CCCC(C(=O)C(F)(F)F)=C2O)ccc1O	2	0	36*	11	3	-5	44*	58*
Cn1c(N)c(C(=O)COC(=O)c2cc(-c3ccccc3)nc3ccccc23)c(=O)n(C)c1=O	2	.	-3	71	.	.	.	.
COC(=O)c1cc(NC(=O)c2cccc(Cl)c2)c(=O)oc1/C=C/Nc1cc(C)cc(C)c1	16	.	194*	-4	.	.	166*	155*
O=C(NC(=S)N1CCCCC1c1cccnc1)c1ccc(Br)cc1 (configuration not stated)	-1	1	-2	-3	4	2	.	.
Cc1ccc(C(=O)/C=C/c2cn(CN3CCN(C)CC3)c3ccccc23)cc1	5	-1	12	58	16	-5	.	.
C/C(CC(=O)NCCN1CCOCC1)=N\NC(=O)c1ccncc1	1	-1	0	-5	-4	5	.	.
CCCN1C(=O)S/C(=C/c2ccc(N3CCOCC3)o2)C1=O	8	-13	180*	45	.	-90	183*	166*
O=C(O)Cc1sc(Nc2ccc(F)cc2)nc1-c1cccs1	7	-5	68*	21	.	-4	49*	63*
Cc1ccccc1-n1cc(C(=O)c2cc(Cl)ccc2O)cc(C#N)c1=O	4	-2	10	-1	15	-7	.	.
CCN(CC)c1ccc(C=N/C(C#N)=C(\N)C#N)cc1	12	-1	83*	-3	.	-4	116*	121*
CCN(CC(=O)NC1CCS(=O)(=O)C1)S(=O)(=O)c1ccc(Cl)cc1C(F)(F)F (configuration not stated)	-1	-2	0	-1	-2	8	.	.
CC(C(=O)Nc1ccccc1F)N1CCN(C)CC1 (configuration not stated)	0	.	1	-8	.	.	.	.
COc1ccc(CNC(=O)CN(c2cccc(OC)c2)S(C)(=O)=O)cc1	10	3	76*	-1	-2	0	2	6
